Screening data: PubChem BioAssay, National Center for Advancing Translational Sciences (NCATS)
A selection: hits, their analogues and other compounds. The true share with any hit is near 6.6%.
KB-V1 cytotox: kills drug-selected multidrug resistant KB-V1 cells; Potency, µM (titrated, usually from 46.1 µM), hits mostly cytotoxic; AID 1347076; KB-V1 MDR cells viability, CellTiter-Glo, 72 h; hit rate 3.4% among 400,000; note: % is set by controls: 0 for no effect and ±100 for the full control effect; nearly all actives have a fitted effect of over 60% in size
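KB-V1 cells (P-gp-expressing MDR subline of KB-3-1) in phenol-red-free DMEM with 10% FBS were exposed to library compounds over a concentration series for 72 h at 37 degrees C. Viability read by CellTiter-Glo luminescence; concentration-effect curves fitted after normalization.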
MCF10A rereplic: inducers of DNA re-replication in MCF 10A breast cells; MCF 10A DNA re-replication, Hoechst nuclear intensity, 48 h; Potency, µM (doses to about 46.1 µM), inactives show top-dose activity, positive = re-replication, hits mostly activators; hit rate 2.9% among 350,000; note: % of control where 0% means no effect; nearly all actives have a fitted effect of over 50% in size
PTAP TSG101 blk: blocks PTAP/TSG101 interaction to inhibit HIV-1 budding; Q99816; Potency, µM (titrated, usually from 115 µM), for the others: top-dose activity change, negative = inhibition, hits mostly inhibitors; AID 493005; Fluorescence polarization, FITC-PTAP peptide / Tsg101 binding; 340,000 tested, under 10 active; active = well fitted inhibition curve with a large enough effect in the main read-out, with a control signal flat, not every such curve was filed as active; inconclusive = small, poorly fitted or top-dose-only effect, or effect the other way, or a change in a side signal; inactive = no such curve, though single readings can be large or run the other way; note: % of control where 0% means no effect
Target sequence (Q99816 whole entry, looked up): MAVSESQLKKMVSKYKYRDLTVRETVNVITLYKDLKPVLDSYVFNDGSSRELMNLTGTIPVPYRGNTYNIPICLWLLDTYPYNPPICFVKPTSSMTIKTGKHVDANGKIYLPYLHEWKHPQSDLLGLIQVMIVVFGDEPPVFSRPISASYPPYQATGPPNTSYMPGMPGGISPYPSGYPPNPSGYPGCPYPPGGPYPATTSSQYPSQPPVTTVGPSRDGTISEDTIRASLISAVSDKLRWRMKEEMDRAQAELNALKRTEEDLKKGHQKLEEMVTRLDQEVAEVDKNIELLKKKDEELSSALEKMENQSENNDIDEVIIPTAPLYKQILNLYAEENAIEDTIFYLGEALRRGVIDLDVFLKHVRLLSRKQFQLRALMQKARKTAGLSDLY
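Fluorescence anisotropy tracks displacement of a FITC-tagged PTAP peptide (50 nM) from the Tsg101 binding domain (10 uM), following a 20 min room-temperature incubation at pH 7.5.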
KB-3-1 cytotox: kills parental KB-3-1 adenocarcinoma cells; KB-3-1 viability, CellTiter-Glo ATP luminescence, 72 h; Potency, µM (series often up to 46.1 µM), most hits filed as cytotoxic; hit rate 1.4% among 400,000; AID 1347075; note: % is set by controls: 0 for no effect and ±100 for the full control effect; nearly all actives have a fitted effect of over 60% in size
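Luminescent ATP read-out (CellTiter-Glo) measures survival of drug-naive KB-3-1 cells after 72 h compound exposure at 37 °C. Titration series was screened from lowest to highest concentration, with DMSO vehicle plates as background controls.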
SW480 rereplic: induces DNA re-replication in SW480 colon adenocarcinoma cells; SW480 DNA re-replication, Hoechst DNA content imaging, 48 h; Potency, µM (highest dose often 46.1 µM), inactives show at the highest dose re-replication activation, hits mostly activators; hit rate 1.8% among 340,000; note: % of control where 0% means no effect; nearly all actives have a fitted effect of over 55% in size
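First, 250 cells per well were seeded. Next, compound or vehicle (23 nL) was pinned in, plates sat 48 hr at 37 C. Finally Hoechst was added for 40 min before fluorescence scanning.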
RGS4 inhibitor: blocks human RGS4-accelerated GTP hydrolysis; Potency, µM (titrated, usually from 114 µM), without a hit: at the top dose activity change, negative = inhibition, actives largely listed as inhibitors; Transcreener GDP fluorescence polarization, RGS4-accelerated GTP hydrolysis; hit rate 0.039% among 390,000; AID 504845; note: % is set by controls: 0 for no effect and ±100 for the full control effect; nearly all actives have a fitted effect of over 75% in size
Target sequence (P49798 whole entry, looked up): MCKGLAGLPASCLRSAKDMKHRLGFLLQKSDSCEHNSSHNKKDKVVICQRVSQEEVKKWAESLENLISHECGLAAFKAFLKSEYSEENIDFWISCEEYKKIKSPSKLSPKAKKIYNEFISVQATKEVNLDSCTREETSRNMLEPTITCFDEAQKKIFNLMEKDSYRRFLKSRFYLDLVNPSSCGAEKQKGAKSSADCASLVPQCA
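MLSMR compounds (23 nl, pin-transferred) preincubated 10 min at room temperature with a 500nM (2x) first reagent, then RGS4 at 900nM (2x) plus Transcreener GDP mix added; fluorescence polarization (620/688 nm) read before and after 90 min at 30 °C.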
An asterisk follows results filed as active; i = inactive; ? = inconclusive; · = no result shown; [ ] = another dose, or the depositor's remark. Unless noted, calls come from the whole dose curve; as a rule, active = well fitted curve in the direction sought with a large enough effect; inconclusive = small, poorly fitted or top-dose-only effect, or another doubt; inactive = no such curve, though single readings can be large; an effect the other way counts as inactive or inconclusive. Potency is the fitted concentration of half-maximal effect.

SMILES	KB-V1 cytotox	MCF10A rereplic	PTAP TSG101 blk	KB-3-1 cytotox	SW480 rereplic	RGS4 inhibitor
Cc1ccc2oc(C(=O)NCc3ncc(C)[nH]3)c(C)c2c1	?	?	-5%	10µM*	16µM*	13%
N/C(=C\c1ccccc1)c1ccncc1	i	·	·	i	·	·
O=C(N=Nc1c(O)n(Cc2ccccc2)c2ccccc12)c1ccc(O)cc1	15µM*	6%	-6%	?	-10%	-38%
Nc1c2c(nc3ccccc13)CCCC2	i	?	-1%	i	?	?
Cc1ccc2c(c1)C(=O)CCN2	i	1%	-9%	i	-6%	9%
N#Cc1ccc(-c2nc3ccc(Br)cn3c2Cc2ccccc2)cc1	i	·	·	21µM*	·	·
Cc1ccc(C(=O)Nc2ccccc2N2CCCCC2)o1	i	?	0%	?	-3%	-19%
Cc1ccc(SCC(=O)N2c3ccccc3Sc3ccccc32)cc1	i	7.3µM*	0%	i	3%	6%
Cc1ccc(C)c(S(=O)(=O)c2nnn3c2nc(Nc2ccc(F)c(Cl)c2)c2sccc23)c1	?	·	·	?	·	8%
CCc1ccc(CNC(=O)CCn2c(=O)c3cccn3c3ccc(F)cc32)cc1	·	·	·	·	·	-3%
N[C@H](C(=O)O)C1C(C(=O)O)C1C(=O)O (some centres undefined)	·	·	·	·	·	i
O=S(=O)(Nc1cc(Br)cc2cccnc12)c1cccc2ccccc12	·	·	·	·	·	0%
CCC(C(=O)Nc1cc(OC)ccc1OC)n1c(C)c2cnn(-c3ccccc3)c(=O)c2c1C (centres undefined)	i	·	·	i	·	43%
CCOC(=O)c1ccc(N2C(=O)c3n[nH]c(-c4ccco4)c3C2c2cccc([N+](=O)[O-])c2)cc1 (centres undefined)	18µM*	?	-6%	?	16%	-16%
COC(=O)c1c(C)sc(-c2c(-c3ccc(F)cc3)[nH]c3[nH]c(=O)[nH]c(=O)c23)c1O	i	·	·	i	·	-22%
COc1ccc(-c2nc(CSc3nncn4c3cc3sccc34)c(C)o2)cc1OC	·	·	·	·	·	-4%
O=C(CC1(O)C(=O)N(Cc2ccccc2)c2ccc(Br)cc21)c1ccccc1 (centres undefined)	i	·	·	i	·	-9%
CCS(=O)(=O)N1CCc2cc(C(=O)N3CCN(c4ccc(OC)cc4)CC3)ccc21	i	·	·	i	·	3%
Nc1ccc(-n2c(N)c(C(=O)NCc3ccc4c(c3)OCO4)c3nc4ccccc4nc32)cc1	i	16µM*	-4%	i	21µM*	10%
COC(=O)[C@H](CC(C)C)NS(=O)(=O)NC(=O)OC(C)(C)C	i	·	·	i	·	·
COc1ccc(-c2ccc(N(C)C)cc2)cc1[C@H]1[C@@H]2C=CCC[C@@]2(C)C(=O)N1Cc1ccccc1	?	17%	1%	18µM*	?	-6%
O=C(Nc1cc(-c2nc3ccccc3s2)ccc1Cl)c1ccc2c(c1)OCO2	i	9.2µM*	-2%	i	-10%	-38%
Cc1cc(Br)ccc1NC(=O)COC(=O)c1ccccc1OCC(N)=O	i	·	·	?	·	·
O=C1C=CCC(/C=C/c2ccccc2)O1 (centres undefined)	?	15µM*	3%	?	16µM*	?
CCOC(=O)Cc1c(C)nc2c(-c3ccc(OC)c(OC)c3)c(C)nn2c1C	?	·	·	i	·	3%
SMILES	KB-V1 cytotox	MCF10A rereplic	PTAP TSG101 blk	KB-3-1 cytotox	SW480 rereplic	RGS4 inhibitor
CCc1cc(=O)n2c([nH]c3ccccc32)c1C#N	i	?	0%	i	-2%	-18%
CCOc1ccc(NC(=O)Cn2nc(SC)c(S(=O)(=O)c3ccccc3)c2N)cc1	i	·	·	i	·	21%
CC1CC(NC(=O)c2c(O)nc3sccn3c2=O)CC(C)(C)C1 (centres undefined)	18µM*	-3%	-3%	i	?	-25%
COc1ccc(/C=C2\SC(=Nc3ccccc3OC)NC2=O)cc1	?	3.3µM*	0%	?	?	-13%
CN(CCO)c1nc(-c2cccs2)nc2ccccc12	·	·	·	·	·	12%
Cc1cc(C)nc(SCc2c(F)cccc2Cl)n1	i	-4%	0%	i	-8%	-8%
CCOc1ccc(NC(=O)NCCCN2CCCC2)cc1	i	0%	-5%	i	0%	10%
C(=N\Nc1nc2ccccc2[nH]1)/c1ccncc1	i	?	-2%	i	-7%	20%
Cc1ccc(C=Nc2ccccc2C(N)=O)cc1	5.8µM*	12µM*	-3%	7.3µM*	?	9%
Fc1ccc2c(c1)C(c1ccc(N3CCOCC3)cc1)=NNC(c1cccs1)=N2	10µM*	24%	-3%	?	0%	-5%
O=C1C(=C(I)I)c2ccccc2-c2ccccc21	15µM*	?	-6%	?	5.8µM*	?
CCOc1ccc(C(=O)NCc2ccc3c(c2)CCN3C(=O)c2ccc(C)cc2)cc1OCC	·	·	·	·	·	22%
O=C(CSCc1cnn(-c2ccccc2)c1-n1cccc1)NCc1ccc(F)cc1	·	·	·	·	·	-1%
COc1ccc(N/C=C(\C=C\C#N)S(=O)(=O)c2ccccc2)cc1	i	3.7µM*	-3%	i	?	23%
Cc1ccccc1CCNC(=O)c1ccc2c(c1)nc1n2CCCCC1	i	·	·	i	·	-35%
CCOC(=O)C1CCN(C(=O)Cn2cccc2C(=O)c2ccccc2)CC1	21µM*	16%	-6%	i	-4%	18%
COC(=O)C1=C(C)N(Cc2ccccc2)C(=NCc2cccc(C(F)(F)F)c2)N[C@H]1c1cccc(C(F)(F)F)c1	?	3.7µM*	?	?	28%[9.22 µM]	11%
